Test results published in PubChem BioAssay (NCATS).
“And” between values parts separate entries of the source, which are not always exact repeats. Equal entries are not always repeated. Results filed as inconclusive are left out. The source made the active and inactive calls. Unless noted, calls follow the shape of the full dose curve.

Key:
[1] = molecular target: Cytochrome P450 3A4 (Homo sapiens) (UniProt P08684); assay: qHTS Assay for Inhibitors and Substrates of Cytochrome P450 3A4 (AID 884; active = well fitted curve in the direction sought with a large enough effect; an effect the other way counts as inactive or inconclusive; also: series mostly up to about 57 µM; % is scaled to controls: 0 for no effect and ±100 for the full control effect; nearly all actives have a fitted effect of over 50% in size)
Procedure, shortened: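 Luminescent readout of luciferin produced by CYP3A4 (20 nM) dealkylation of Luciferin-PPXE, 25 uM (its KM). NADPH-driven reaction ran 60 min at RT after 10 min compound preincubation; data scaled to 57 uM ketoconazole as 100% inhibition.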

[2] = MultiTox-Fluor Cytotoxicity Assay - LYMP1-002 - Dead Cells (AID 960; active = well fitted curve in the direction sought with a large enough effect; an effect the other way counts as inactive or inconclusive;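 also: 0% = DMSO and 100% = tetraoctylammonium bromide; nearly all actives have a fitted effect of over 60% in size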)
Procedure, shortened: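 Dead-cell fluorescence (Ex/Em 485/520) after 16 h compound exposure at 37 C of LYMP1-002 lymphoblastoid cells in complete medium; AC50 by Hill equation, with data scaled between DMSO and 15 uM tetraoctylammonium bromide.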

[3] = molecular target: Estrogen receptor (Homo sapiens) (UniProt P03372); assay: qHTS assay for small molecule antagonists of estrogen receptor alpha signaling (AID 588513; active = well fitted curve in the direction sought with a large enough effect in the signal ratio, with a control signal flat, not every such curve was filed as active; the % refers to the signal ratio; also: % is scaled to controls: 0 for no effect and ±100 for the full control effect)
Procedure, shortened: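 Antagonist-mode qHTS in ER-alpha-UAS-bla HEK 293 cells: compound titration, 0.5nM estradiol for 18 h, CCF4 fluorescence, Hill-derived IC50.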

[4] = molecular target: Estrogen receptor (Homo sapiens) (UniProt P03372); assay: qHTS assay for small molecule agonists of estrogen receptor alpha signaling (AID 588514);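 also: 0% = vehicle only and 100% = reference agonist; nearly all actives have a fitted effect of over 70% in size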
Procedure, shortened: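 EC50 and efficacy came from Hill fits of beta-lactamase reporter signal (CCF4 dye, 2 h at room temperature) scaled between DMSO and 20 nM 17-beta-estradiol. Agonist mode: HEK293 ER-alpha-UAS-bla cells in charcoal/dextran-stripped serum medium, 18 h compound exposure at 37 C.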

[5] = molecular target: Glucocorticoid receptor (Homo sapiens) (UniProt P04150); assay: qHTS assay for small molecule agonists of glucocorticoid receptor signaling (AID 588532; active = well fitted curve in the direction sought with a large enough effect in the signal ratio, with a control signal flat; the % refers to the signal ratio;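 also: 100% = dexamethasone at 0.1 µM and 0% = DMSO only wells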); conditions: HeLa MMTV-bla, beta-lactamase ratio, agonist, 18 h; stronger effect = higher value; percent of dexamethasone control, DMSO zero
Procedure, shortened: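 Stimulation of a glucocorticoid response element-driven beta-lactamase gene was measured in HeLa cells. Responses were scaled between DMSO basal and 0.1 uM dexamethasone, then fitted for half-maximal stimulation.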

[6] = molecular target: Glucocorticoid receptor (Homo sapiens) (UniProt P04150); assay: qHTS assay for small molecule antagonists of glucocorticoid receptor signaling (AID 588533; active = well fitted inhibition curve with a large enough effect in the signal ratio, with a control signal flat, not every such curve was filed as active; the % refers to the signal ratio;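 also: cells stimulated with 2 nM dexamethasone as agonist; % is scaled to controls: 0 for no effect and ±100 for the full control effect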)
Procedure, shortened: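 Antagonist-mode qHTS: compound titrations added to GRE-bla HeLa cells, then dexamethasone 2 nM final; 18 h, 37 C. CCF4 FRET fluorescence normalized to dexamethasone and DMSO; IC50 from Hill fit.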

[7] = molecular target: Peroxisome proliferator-activated receptor gamma (Homo sapiens) (UniProt P37231); assay: qHTS assay for small molecule agonists of peroxisome proliferator-activated receptor gamma signaling (AID 588536; active = well fitted curve in the direction sought with a large enough effect in the signal ratio, with a control signal flat, not every such curve was filed as active; the % refers to the signal ratio;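 also: 0% = DMSO basal wells and 100% = rosiglitazone at 2 µM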)
Procedure, shortened: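 Cells were plated and held 6–6.5 h at 37 C, then compounds were added as a titration series. After a further 16 h, CCF4 dye was loaded for 2 h at room temperature and emission at 460/530 nm recorded.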

[8] = molecular target: Vitamin D3 receptor (Homo sapiens) (UniProt P11473); assay: qHTS assay for small molecule antagonists of vitamin D receptor signaling (AID 588541);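 also: receptor activated by calcitriol during compound treatment; series mostly up to about 77 µM; % is scaled to controls: 0 for no effect and ±100 for the full control effect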
Procedure, shortened: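 VDR-UAS-bla HEK293T cells (2000/well, 2% charcoal-stripped FBS) were treated with titrated compounds plus 1-alpha,25-dihydroxyvitamin D3 (50 nM or 3 nM final) for 16 h at 37 C. CCF4 beta-lactamase fluorescence was read; Hill fits gave IC50.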

[9] = molecular target: Vitamin D3 receptor (Homo sapiens) (UniProt P11473); assay: qHTS assay for small molecule agonists of vitamin D receptor signaling (AID 588543);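 also: 0% = DMSO basal and 100% = reference agonist control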
Procedure, shortened: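 Measured: β-lactamase reporter activity (CCF4, 405 nm excitation, 460/530 nm emission) in HEK293T VDR-UAS-bla cells after 16 h compound exposure at 37 °C. Normalization against 50 nM 1α,25-dihydroxyvitamin D3 and DMSO; Hill-fit EC50.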

[10] = qHTS assay for small molecule agonists of retinoid X receptor alpha signaling (AID 588544); conditions: HEK293T RXRa-UAS-bla, beta-lactamase reporter, 18 h; 530 nm emission;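 as to activation: 0% = DMSO basal wells and 100% = reference agonist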
[11] = molecular target: Retinoic acid receptor RXR-alpha (Homo sapiens) (UniProt P19793); assay: as above
[12] = molecular target: Thyroid hormone receptor beta (Homo sapiens) (UniProt P10828); assay: qHTS assay for small molecule agonists of thyroid hormone receptor beta signaling (AID 588545)
Procedure, shortened: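 Cells (2500/well) were seeded, incubated 4 hrs at 37 C, dosed with a compound series, incubated 18 hrs, loaded with CCF4 dye for 2 hrs at RT, then read for fluorescence. Data were scaled between DMSO (0%) and 10 nM T3 (100%).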

[13] = molecular target: Thyroid hormone receptor beta (Homo sapiens) (UniProt P10828); assay: qHTS assay for small molecule antagonists of thyroid hormone receptor beta signaling (AID 588547; active = well fitted inhibition curve with a large enough effect in the signal ratio, with a control signal flat, not every such curve was filed as active; the % refers to the signal ratio;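 also: cells stimulated with 0.4 nM T3 agonist during compound exposure; series mostly up to about 77 µM; % is scaled to controls: 0 for no effect and ±100 for the full control effect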); conditions: TR-UAS-bla HEK293, beta-lactamase ratio, antagonist mode, 18 h
Procedure, shortened: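 TR-UAS-bla GripTite HEK293 cells in 2% charcoal/dextran FBS medium were preincubated 4 h at 37 C, given compound (0.59 nM to 92 uM) plus 0.4 nM T3 (final) for 18 h, then CCF4 for 2 h at RT; Hill fit gave IC50.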

[14] = qHTS assay for small molecule agonists of the antioxidant response element (ARE) signaling pathway (AID 651741; active = well fitted activation curve with a large enough effect in the signal ratio; the % refers to the signal ratio; also: % of control where 0% means no effect)
Procedure, shortened: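 Reporter: beta-lactamase under ARE, stably in HepG2. Exposure: 16 h, 37 C, compounds delivered in DMSO by pin tool after 5 h cell preincubation. Readout: FRET substrate fluorescence after 2 h at RT.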

[15] = qHTS assay for small molecule activators of the p53 signaling pathway (AID 651743; active = well fitted activation curve with a large enough effect in the signal ratio, not every such curve was filed as active; the % refers to the signal ratio; also: series mostly up to about 92 µM; % of control where 0% means no effect); conditions: HCT-116 p53RE-bla, beta-lactamase FRET ratio, 16 h; activation: stronger effect = higher value
Procedure, shortened: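 Agonist-mode quantitative HTS in HCT-116 cells carrying a p53-response-element beta-lactamase reporter; 16 h compound treatment at 37 C, then FRET substrate loading for 2 h at room temperature and fluorescence read.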

[16] = qHTS assay for small molecule disruptors of the mitochondrial membrane potential - 1 hr assay (AID 651754); also: % is scaled to controls: 0 for no effect and ±100 for the full control effect; nearly all actives have a fitted effect of over 35% in size
Procedure, shortened: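 Mitochondrial potential in living HepG2 cells after 1 hr compound treatment at 37C was read with Mito-MPS dye added for a further 30 min. Red aggregate and green monomer fluorescence were measured; loss of potential leaves dye as cytoplasmic monomers.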

[17] = molecular target: Nuclear receptor ROR-gamma (Homo sapiens) (UniProt P51449); assay: qHTS assay for small molecule antagonists of the retinoid-related orphan receptor gamma (ROR-gamma) signaling pathway (AID 651802; active = well fitted curve in the direction sought with a large enough effect; an effect the other way counts as inactive or inconclusive;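 also: CHO cells with doxycycline-induced ROR-gamma expression; luciferase reporter luminescence driven by ROR response element; series mostly up to about 92 µM; % is scaled to controls: 0 for no effect and ±100 for the full control effect; nearly all actives have a fitted effect of over 60% in size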)
Procedure, shortened: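 Luminescence (One-Glo, 30 min RT) measured 16 h after compound addition and doxycycline induction at 37C. Reporter: RORE-luciferase under TET-inducible ROR-gamma in CHO cells.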

[18] = qHTS assay for small molecule agonists of the antioxidant response element (ARE) signaling pathway measured by Nrf2-dependant transcriptional activity (AID 720636; active = well fitted curve in the direction sought with a large enough effect in the repeat runs; an effect the other way counts as inactive or inconclusive; also: % of control where 0% means no effect)
Procedure, shortened: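 Nrf2-dependent transcription read as ONE-Glo luciferase signal from ARE-luc HepG2 reporter cells after 16 hr compound treatment at 37 C, 5% CO2, in assay medium with 1% dialyzed FBS.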

[19] = molecular target: Nuclear receptor subfamily 1 group I member 2 (Rattus norvegicus) (UniProt Q9R1A7); assay: qHTS assay for small molecule activators of the rat pregnane X receptor (rPXR) signaling pathway (AID 651751; call rule not given here; also: 0% is about no effect); conditions: rPXR reporter cells, luciferase (One-Glo), 24 h
[20] = qHTS assay for small molecule activators of the human pregnane X receptor (PXR) signaling pathway (AID 720659; call rule not given here; also: 0% is about no effect)

Chain of Estrogen receptor (Homo sapiens) (P03372 whole entry, looked up): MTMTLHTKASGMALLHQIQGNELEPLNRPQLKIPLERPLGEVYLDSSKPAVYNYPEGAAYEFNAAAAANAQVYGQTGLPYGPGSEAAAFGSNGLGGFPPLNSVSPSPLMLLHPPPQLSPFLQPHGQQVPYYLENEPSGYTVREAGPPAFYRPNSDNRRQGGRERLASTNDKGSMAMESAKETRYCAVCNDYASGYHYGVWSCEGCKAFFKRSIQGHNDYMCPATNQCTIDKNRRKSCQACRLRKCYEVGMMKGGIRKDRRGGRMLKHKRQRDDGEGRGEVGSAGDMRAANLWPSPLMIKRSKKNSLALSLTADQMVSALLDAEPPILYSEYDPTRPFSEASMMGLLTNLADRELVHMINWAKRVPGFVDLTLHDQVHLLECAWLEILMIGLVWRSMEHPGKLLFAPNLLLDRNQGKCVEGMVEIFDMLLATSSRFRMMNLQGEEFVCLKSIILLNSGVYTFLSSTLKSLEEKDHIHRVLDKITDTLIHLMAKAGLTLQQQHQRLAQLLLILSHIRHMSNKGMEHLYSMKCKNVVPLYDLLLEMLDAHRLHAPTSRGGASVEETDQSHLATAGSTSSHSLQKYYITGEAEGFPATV
Chain of Vitamin D3 receptor (Homo sapiens) (P11473 whole entry, looked up): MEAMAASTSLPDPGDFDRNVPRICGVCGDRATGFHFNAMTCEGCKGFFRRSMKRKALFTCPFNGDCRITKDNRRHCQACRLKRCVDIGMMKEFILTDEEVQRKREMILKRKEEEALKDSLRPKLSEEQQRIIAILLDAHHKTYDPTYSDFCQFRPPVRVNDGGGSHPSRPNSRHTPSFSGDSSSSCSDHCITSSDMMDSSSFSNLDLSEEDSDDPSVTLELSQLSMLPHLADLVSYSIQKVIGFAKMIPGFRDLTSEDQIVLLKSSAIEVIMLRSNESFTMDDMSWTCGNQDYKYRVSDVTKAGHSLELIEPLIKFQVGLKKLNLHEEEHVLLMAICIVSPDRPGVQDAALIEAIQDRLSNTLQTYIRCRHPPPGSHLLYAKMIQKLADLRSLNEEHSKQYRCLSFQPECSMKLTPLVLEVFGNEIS
Chain of Glucocorticoid receptor (Homo sapiens) (P04150 whole entry, looked up): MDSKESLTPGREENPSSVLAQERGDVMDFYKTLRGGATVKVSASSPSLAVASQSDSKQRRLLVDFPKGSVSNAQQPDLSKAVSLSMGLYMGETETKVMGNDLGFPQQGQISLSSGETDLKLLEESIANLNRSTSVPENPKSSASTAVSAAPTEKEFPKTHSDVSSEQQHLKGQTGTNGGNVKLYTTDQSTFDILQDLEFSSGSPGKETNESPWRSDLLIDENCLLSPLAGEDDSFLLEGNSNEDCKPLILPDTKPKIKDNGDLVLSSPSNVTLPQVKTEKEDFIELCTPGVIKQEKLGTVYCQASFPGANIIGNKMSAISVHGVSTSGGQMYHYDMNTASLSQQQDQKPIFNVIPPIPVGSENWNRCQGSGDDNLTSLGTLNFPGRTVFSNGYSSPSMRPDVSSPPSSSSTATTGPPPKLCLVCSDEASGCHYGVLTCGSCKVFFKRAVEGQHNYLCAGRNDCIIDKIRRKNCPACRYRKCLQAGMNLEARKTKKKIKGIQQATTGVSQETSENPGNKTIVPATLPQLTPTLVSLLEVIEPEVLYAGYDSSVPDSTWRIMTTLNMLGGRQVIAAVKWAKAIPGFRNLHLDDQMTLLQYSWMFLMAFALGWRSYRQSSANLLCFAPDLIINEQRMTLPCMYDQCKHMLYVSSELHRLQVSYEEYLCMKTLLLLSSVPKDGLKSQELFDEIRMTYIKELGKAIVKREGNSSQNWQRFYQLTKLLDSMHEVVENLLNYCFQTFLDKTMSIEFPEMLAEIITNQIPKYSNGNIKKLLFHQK
Chain of Cytochrome P450 3A4 (Homo sapiens) (P08684 whole entry, looked up): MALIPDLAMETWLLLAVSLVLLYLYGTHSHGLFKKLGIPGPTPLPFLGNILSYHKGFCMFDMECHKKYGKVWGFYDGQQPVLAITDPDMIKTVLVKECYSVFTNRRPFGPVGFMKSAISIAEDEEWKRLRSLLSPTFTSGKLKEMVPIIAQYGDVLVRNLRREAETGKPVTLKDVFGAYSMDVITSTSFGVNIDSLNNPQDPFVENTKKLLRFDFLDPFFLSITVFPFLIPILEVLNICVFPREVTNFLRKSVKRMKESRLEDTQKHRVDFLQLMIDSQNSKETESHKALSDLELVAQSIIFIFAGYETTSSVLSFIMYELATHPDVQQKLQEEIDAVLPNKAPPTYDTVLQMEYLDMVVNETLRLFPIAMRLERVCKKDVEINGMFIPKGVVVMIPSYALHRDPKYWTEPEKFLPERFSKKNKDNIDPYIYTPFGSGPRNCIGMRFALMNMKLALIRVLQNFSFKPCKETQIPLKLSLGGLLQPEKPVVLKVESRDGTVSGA
Chain of Nuclear receptor subfamily 1 group I member 2 (Rattus norvegicus) (Q9R1A7 whole entry, looked up): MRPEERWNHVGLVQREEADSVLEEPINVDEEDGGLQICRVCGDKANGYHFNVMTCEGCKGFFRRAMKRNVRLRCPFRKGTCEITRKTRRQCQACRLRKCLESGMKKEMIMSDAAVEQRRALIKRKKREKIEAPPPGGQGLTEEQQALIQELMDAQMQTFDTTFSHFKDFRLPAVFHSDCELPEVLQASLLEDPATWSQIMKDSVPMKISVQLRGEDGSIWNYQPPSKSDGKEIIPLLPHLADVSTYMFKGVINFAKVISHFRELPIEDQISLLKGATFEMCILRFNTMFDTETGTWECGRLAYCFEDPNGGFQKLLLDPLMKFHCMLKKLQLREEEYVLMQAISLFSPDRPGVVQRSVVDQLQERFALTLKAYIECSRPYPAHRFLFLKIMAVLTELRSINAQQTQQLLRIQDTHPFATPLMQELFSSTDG
Chain of Thyroid hormone receptor beta (Homo sapiens) (P10828 whole entry, looked up): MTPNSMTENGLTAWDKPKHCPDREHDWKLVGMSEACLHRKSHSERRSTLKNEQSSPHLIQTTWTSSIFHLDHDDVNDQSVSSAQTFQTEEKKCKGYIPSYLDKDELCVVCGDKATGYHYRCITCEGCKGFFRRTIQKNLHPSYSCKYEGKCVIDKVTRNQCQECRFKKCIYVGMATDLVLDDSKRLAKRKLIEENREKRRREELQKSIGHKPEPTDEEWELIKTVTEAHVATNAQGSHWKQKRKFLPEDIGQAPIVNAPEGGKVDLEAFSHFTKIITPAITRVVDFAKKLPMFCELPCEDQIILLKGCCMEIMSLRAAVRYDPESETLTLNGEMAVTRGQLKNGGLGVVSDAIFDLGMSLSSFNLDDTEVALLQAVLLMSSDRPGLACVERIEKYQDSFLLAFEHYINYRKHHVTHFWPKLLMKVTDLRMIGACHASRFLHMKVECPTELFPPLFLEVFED
Chain of Peroxisome proliferator-activated receptor gamma (Homo sapiens) (P37231 whole entry, looked up): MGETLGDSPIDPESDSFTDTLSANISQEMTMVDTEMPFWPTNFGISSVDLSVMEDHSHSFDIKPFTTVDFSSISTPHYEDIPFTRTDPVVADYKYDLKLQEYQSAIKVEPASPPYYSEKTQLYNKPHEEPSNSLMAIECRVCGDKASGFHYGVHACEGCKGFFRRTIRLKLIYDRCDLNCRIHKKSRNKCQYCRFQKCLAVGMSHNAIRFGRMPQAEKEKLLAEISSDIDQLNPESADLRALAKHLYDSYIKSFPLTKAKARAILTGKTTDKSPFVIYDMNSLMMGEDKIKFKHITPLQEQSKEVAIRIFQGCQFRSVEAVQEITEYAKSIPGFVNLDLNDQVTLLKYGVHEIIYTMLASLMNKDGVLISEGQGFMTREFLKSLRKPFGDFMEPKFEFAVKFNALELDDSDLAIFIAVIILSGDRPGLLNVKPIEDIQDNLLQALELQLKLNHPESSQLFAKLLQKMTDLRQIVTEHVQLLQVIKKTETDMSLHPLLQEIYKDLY
Chain of Retinoic acid receptor RXR-alpha (Homo sapiens) (P19793 whole entry, looked up): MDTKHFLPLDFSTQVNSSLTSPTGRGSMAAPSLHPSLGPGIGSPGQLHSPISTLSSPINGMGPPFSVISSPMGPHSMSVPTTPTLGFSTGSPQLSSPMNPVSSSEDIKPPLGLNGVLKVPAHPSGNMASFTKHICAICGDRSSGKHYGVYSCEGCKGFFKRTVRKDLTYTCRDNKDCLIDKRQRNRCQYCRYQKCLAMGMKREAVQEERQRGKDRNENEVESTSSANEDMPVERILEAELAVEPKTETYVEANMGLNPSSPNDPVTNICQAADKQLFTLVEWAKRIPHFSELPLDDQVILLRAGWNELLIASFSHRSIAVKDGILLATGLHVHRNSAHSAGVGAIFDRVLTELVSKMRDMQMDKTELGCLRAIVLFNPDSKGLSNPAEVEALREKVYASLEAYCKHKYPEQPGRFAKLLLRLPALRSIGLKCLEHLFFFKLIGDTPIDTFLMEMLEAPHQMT
Chain of Nuclear receptor ROR-gamma (Homo sapiens) (P51449 whole entry, looked up): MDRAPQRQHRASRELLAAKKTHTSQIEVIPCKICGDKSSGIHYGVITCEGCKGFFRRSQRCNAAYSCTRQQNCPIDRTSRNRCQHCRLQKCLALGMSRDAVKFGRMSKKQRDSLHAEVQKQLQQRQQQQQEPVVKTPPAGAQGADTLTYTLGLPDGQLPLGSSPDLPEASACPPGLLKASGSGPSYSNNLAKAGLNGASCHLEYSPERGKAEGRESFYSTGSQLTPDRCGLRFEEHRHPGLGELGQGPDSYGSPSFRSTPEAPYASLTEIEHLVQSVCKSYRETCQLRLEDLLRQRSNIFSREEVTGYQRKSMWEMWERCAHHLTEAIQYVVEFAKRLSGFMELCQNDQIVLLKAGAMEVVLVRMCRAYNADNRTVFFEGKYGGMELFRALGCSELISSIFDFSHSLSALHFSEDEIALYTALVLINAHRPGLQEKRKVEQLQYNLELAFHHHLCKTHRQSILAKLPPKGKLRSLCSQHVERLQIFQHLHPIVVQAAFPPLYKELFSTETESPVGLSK

ClCCCl
-4.78% and -12% and 1.75%: max response [10]
inactive: Potency [1] | Potency [2] | Potency [3] | Potency [4] | activation [5] -0.189% and 0.123% and 2.5% | Potency [6] | outcome [7] | outcome [8] | outcome [9] | outcome [11] | outcome [12] | activity change % (negative = inhibition) [13] 4.14% and 2.63% and 8.67% | Potency [14] | activation [15] 0.154% and -1.95% and -0.964% | Potency [16] | Potency [17] | Potency [18] | max response [19] 1.44% and 0.0885% and 1.57% | outcome [20]

C/C=C\c1ccc(OC)cc1
inactive: Potency [2] | outcome [7] | outcome [11] | outcome [12] | activity change % (negative = inhibition) [13] 20.9% | Potency [17] | Potency [18] | max response [19] 5.64% | outcome [20]
-9.52%: max response [10]

Cc1ccccc1C
-0.877% and 16.9%: max response [10]
inactive: Potency [1] | Potency [2] | Potency [3] | Potency [4] | activation [5] -7.63% and -0.245% | Potency [6] | outcome [7] | outcome [8] | outcome [9] | outcome [11] | outcome [12] | activity change % (negative = inhibition) [13] 8.96% and 15% | Potency [14] | activation [15] -3.02% and -3.15% | Potency [16] | Potency [17] | Potency [18] | max response [19] -1.06% and 4.02% | outcome [20]

Cc1cccc([N+](=O)[O-])c1C
-8% and -5.71%: max response [10]
inactive: Potency [1] | Potency [2] | Potency [3] | Potency [4] | outcome [7] | outcome [8] | outcome [9] | outcome [11] | outcome [12] | activity change % (negative = inhibition) [13] -0.0299% and -1.89% | Potency [14] | activation [15] -0.524% and 0.427% | Potency [16] | Potency [18] | max response [19] 1.82% and -0.351% | outcome [20]

COC(=O)CCCCC(=O)OC
-8.22% and -17.2% and -16.7%: max response [10]
inactive: Potency [1] | Potency [2] | Potency [3] | Potency [4] | activation [5] 7.61% and 12.5% | Potency [6] | outcome [7] | outcome [8] | outcome [9] | outcome [11] | outcome [12] | activity change % (negative = inhibition) [13] 22.1% and -0.698% and -15.8% | activation [15] -0.0209% and -1.5% | Potency [16] | Potency [17] | Potency [18] | max response [19] 5.4% and -0.278% and 0.834% | outcome [20]

O=C(O)CC(C(=O)O)C(CC(=O)O)C(=O)O (configuration not stated)
3.34% and -3.12%: max response [10]
inactive: Potency [1] | Potency [2] | Potency [3] | Potency [4] | activation [5] -3.1% and -3.88% | Potency [6] | outcome [7] | outcome [8] | outcome [9] | outcome [11] | outcome [12] | activity change % (negative = inhibition) [13] -3.7% and -9.45% | Potency [14] | activation [15] -3.49% and -0.408% | Potency [16] | Potency [18] | max response [19] -5.76% and 4.78% | outcome [20]

COCC(=O)O
0.473% and -13.2%: max response [10]
inactive: Potency [1] | Potency [2] | Potency [3] | Potency [4] | activation [5] 1.9% and -4.38% | Potency [6] | outcome [7] | outcome [8] | outcome [9] | outcome [11] | outcome [12] | activity change % (negative = inhibition) [13] -5.02% and -7.68% | Potency [14] | activation [15] 0.0042% and -6.16% | Potency [16] | Potency [17] | Potency [18] | max response [19] 1.77% and 0.862%

C=Cc1ccccc1Cl
-6.66%: max response [10]
inactive: Potency [1] | Potency [2] | Potency [3] | Potency [4] | activation [5] -0.22% | Potency [6] | outcome [7] | outcome [8] | outcome [9] | outcome [11] | outcome [12] | activity change % (negative = inhibition) [13] 9.88% | Potency [14] | activation [15] -0.152% | Potency [16] | Potency [17] | Potency [18] | max response [19] 1.05% | outcome [20]

CN(C)C=O
inactive: Potency [1] | Potency [2] | Potency [3] | Potency [4] | outcome [7] | outcome [12] | activity change % (negative = inhibition) [13] -4.62% and -13.9% and 12% | Potency [14] | activation [15] -4.49% and -0.185% and 0.579% | Potency [17] | Potency [18] | max response [19] 4.41% and 5.29% and 1.77% | outcome [20]
